# According to publication PMC4552634, “A New Set of Chemical Starting Points with Plasmodium falciparum Transmission-Blocking Potential for Antimalarial Drug Discovery” (PLoS ONE, 2015):
# In all, about 13,000 compounds went through this assay and about 3,200 (25%) showed an effect of 50% or more. This is one part of the list.
# System: P. falciparum stage V gametocytes
# Parameters: BacTiter-Glo ATP luminescence viability of purified stage V gametocytes in 384-well plates, per cent inhibition versus DMSO
# Conditions: 48 h, 5 µM; inhibitor
row,SMILES,% Inhibition
1,CC(C)(C)c1ccc(CNC(=O)/C=C/c2ccc(CNC3CCNCC3)cc2)cc1 [TCMDC-140773],88.02%
2,CCNc1cc(C)nc(Nc2ccc(NC(=O)c3cccs3)cc2)n1 [TCMDC-124981],-23.08%
3,Cc1cccc2nc(-c3cccc(-c4cccc(C(=O)N5CCCCC5CN5CCC(O)C5)c4)c3)[nH]c12 (stereo not drawn) [TCMDC-132347],6.025%
4,COc1ccc2cc(-c3nc(-c4c(Cl)cccc4Cl)[nH]c3-c3ccnc(NCCC4CCCN4C)c3)ccc2c1 (stereo not drawn) [TCMDC-141248],70.07%
5,Nc1c2c(nc3cc(NC(=O)c4ccc([N+](=O)[O-])cc4)ccc13)CCCC2 [TCMDC-138975],103.7%
6,Cc1nc(N)nc(N)c1CCCOc1ccc(Br)cc1 [TCMDC-138068],-19.95%
7,CC1(C)CCC(C)(C)c2c1ccc(C1CCN(CCCCNC(=O)c3ccc(-c4ccc(C#N)cc4)cc3)CC1)c2OCC(N)=O [TCMDC-135627],76.03%
8,CC1CCN(C(=O)CSc2nc(-c3ccc(C(C)C)cc3)no2)CC1 [TCMDC-124746],17.92%
9,Cc1ccc(Cn2cnc3cc(C(=O)Nc4ccc(-c5cccc(CN(C)C)c5)cc4)ccc3c2=O)o1 [TCMDC-132366],91.1%
10,CCOC(=O)c1c(C)noc1Nc1cccc(C)c1C [TCMDC-131454],-30.94%
11,Oc1ccc2[nH]cc(C3CCN(CCCCCCCCCN4CCC(c5c[nH]c6ccc(O)cc56)CC4)CC3)c2c1 [TCMDC-139003],74.24%
12,CO/C(=C\C=C\c1cc2cc(Cl)c(Cl)cc2[nH]1)C(=O)NC1CCN(CCOc2ccccc2)CC1 [TCMDC-139454],27.46%
13,COc1ccc(-c2cccc(NC(=O)c3cccc(Cl)c3)c2)cc1CN1CCCN(C)CC1 [TCMDC-132614],-18.61%
14,O=C(Nc1ccccc1)N(Cc1ccc(-c2cccc(CNCc3ccc4c(c3)OCO4)c2)cc1)C1CCN(Cc2ccccc2)CC1 [TCMDC-140603],101.1%
15,CC(C)CCNC(=N)Nc1ccc(OCCCCCOc2ccc(NC(=N)NCCC(C)C)cc2)cc1 [TCMDC-137614],113.6%
16,CN(C)CCCSc1ccccc1NC(=O)C=Cc1ccccc1 [TCMDC-125843],7.207%
17,Cc1ccc(NC(=O)c2ccc3ncccc3c2)cc1OC1CCN(CCC(C)C)C1 (stereo not drawn) [TCMDC-133980],9.414%
18,COc1cc(C(=O)NC2CCC(CN3CCC(c4c[nH]c5ccccc45)CC3)CC2)cc(Cl)n1 (stereo not drawn) [TCMDC-139937],89.84%
19,CCNc1cc(C(=O)N[C@@H](Cc2ccccc2)[C@H](O)CNC(CC)c2cccc(Cl)c2)cc(N2CCCCS2(=O)=O)c1 (stereo partly drawn) [TCMDC-135221],3.057%
20,N#Cc1ccc(-c2ccc(C(=O)NCCCCN3CCC(c4nc5ccccc5[nH]4)CC3)cc2)cc1 [TCMDC-133362],24.39%
21,Cc1cc(O)c2c3c1C(=O)C=C1C3c3c(c(O)cc(O)c3C(=O)C1(C)C)C2=O (stereo not drawn) [TCMDC-132049],13.87%
22,COc1ccc(C2CC(c3cccs3)=NN2C(=O)COc2cccc(C(C)=O)c2)cc1OC (stereo not drawn) [TCMDC-125111],-18.64%
23,CCCN(CCC)CCCNc1ccc(C(=O)Nc2ccc(C(C)C)cc2)cc1[N+](=O)[O-] [TCMDC-125688],90.5%
24,Clc1ccc(Nc2nc(-c3ccccn3)cs2)nc1 [TCMDC-123885],114%

row,SMILES,% Inhibition
1,CCCNCc1ccc(-c2ccc(CN(Cc3cnc(C)cn3)C(=O)CC#N)cc2)nc1 [TCMDC-141527],78.38%
2,NCc1cccc(-c2ccc(CNC3CCN(Cc4ccccc4)CC3)cc2)c1 [TCMDC-140486],46.75%
3,CCOc1cc2ncnc(Nc3ccc(OCc4ccccc4Br)c(OC)c3)c2cc1OCC [TCMDC-131938],-6.786%
4,CCCC(C)N(Cc1ccc(C(C)(C)C)cc1)C(=O)c1ccc(OC)cc1 (stereo not drawn) [TCMDC-139782],14.81%
5,CCCCCCOc1ccc2ccccc2c1CNCCCCCCNCc1c(OCCCCCC)ccc2ccccc12 [TCMDC-137963],142.3%
6,COc1cc(C(=O)Nc2cccc(-c3nc4ccccc4[nH]3)c2)cc(OC)c1OC [TCMDC-125848],-4.164%
7,CN(C)c1cccc2c1nc(-c1ccc3c(c1)CCO3)n2CCNCc1ccccc1 [TCMDC-134062],5.243%
8,CC(C)C[C@H](NC(=O)c1ccc(OCCN2CCOCC2)cc1)C(=O)N[C@H](/C=N/N1CC(=O)NC1=O)CCc1ccccc1 [TCMDC-136155],17.61%
9,COc1ccc(Nc2nccc(N3CCC(NC(=O)c4cccc(NC(C)=O)c4)C3)n2)cc1 (stereo not drawn) [TCMDC-133611],-20.16%
10,CCCCCC(C)C(C)c1cc(O)c2c(c1)OC(C)(C)CC2c1cc[n+]([O-])cc1 (stereo not drawn) [TCMDC-131347],15.63%
11,COCc1nc(N)nc(N)c1-c1ccc(Cl)c(Cl)c1 [TCMDC-137373],-9.797%
12,COc1ccc(Cl)cc1NC(=O)Nc1ccc2c(c1)CCN(C1CCC1)CC2 [TCMDC-136006],9.191%
13,Cc1nc(-c2cccc(C(=O)N(Cc3cncn3Cc3cccc(C(F)(F)F)c3)CC3CC3)c2)cs1 [TCMDC-132462],-20.16%
14,O=C(NC1CCCCC1)C(c1cccs1)N(CCc1ccccc1)C(=O)c1ccco1 (stereo not drawn) [TCMDC-123798],-17.48%
15,CCCCCCC1(C)N=C(N)N=C(N)C1c1ccc(Cl)c(Cl)c1 (stereo not drawn) [TCMDC-137594],22.11%
16,CCCNC[C@@H](O)[C@H](Cc1ccccc1)NC(=O)c1cc(NCC)cc(N2CCCCS2(=O)=O)c1 [TCMDC-135269],19.71%
17,COc1ccc2nccc([C@@H](O)CN3CCC(NCc4ccc5c(c4)sc(=O)n5C)CC3)c2c1 [TCMDC-141149],-6.737%
18,O=C(Cc1ccc(NC(=O)c2ccc(O)c(-c3ccc(Cl)c(Cl)c3)c2)cc1)NCc1cccc(C(F)(F)F)c1 [TCMDC-140835],-7.918%
19,O=C(Nc1cccc(CN2CCCN(Cc3ccsc3)CC2)c1)c1ccc(Cl)c(Cl)c1 [TCMDC-134581],-57.04%
20,CC(Sc1n[nH]c(-c2cccs2)n1)C(=O)c1c[nH]c2ccccc12 (stereo not drawn) [TCMDC-125010],53.42%
21,OCC(CO)(CO)NCc1ccc2c3c(cccc13)-c1ccccc1-2 [TCMDC-137877],-8.777%
22,N#Cc1ccc(-c2ccc(C(=O)NCCCCN3CCC(c4ccc5c(c4OCc4ccccn4)CCCC5)CC3)cc2)cc1 [TCMDC-138737],66.39%
23,CN(C)c1ccc(C(c2ccc(N(C)C)cc2)c2cc([N+](=O)[O-])ccc2Cl)cc1 [TCMDC-124088],-4.747%
24,CCCN(CCC)CCCN(CCCN(CCC)CCC)c1cc(C)nc(Nc2ccc(Cl)cc2)n1 [TCMDC-137773],63.95%

row,SMILES,% Inhibition
1,CC(C)(C)c1ccc(S(=O)(=O)Nc2ccccc2N2CCOCC2)cc1 [TCMDC-124560],22.48%
2,CCCCCCCC1=NN2C(=N)C(=Cc3cc(Br)c(OCc4ccc(F)cc4)c(OCC)c3)C(=O)N=C2S1 [TCMDC-124035],8.522%
3,CC[C@H]1CN(C/C=C/c2ccc(OC)cc2)CC[C@H]1CCCc1ccnc2ccc(O)cc12 [TCMDC-140258],-1.76%
4,CCCc1cc(OC)c(C[C@H]2c3cc(O)c(Cl)cc3CCN2C)cc1OC [TCMDC-137779],20.32%
5,O=C(Nc1ccc(-c2cccc(-c3nc4ccc(F)cc4[nH]3)c2)cc1)c1cnn2cccnc12 [TCMDC-136864],-12.66%
6,COc1ccc(CCN(C)CCCCNC(=O)c2ccc(NC(=O)c3ccc(Cl)cc3)cc2)c(OC)c1 [TCMDC-138506],49.32%
7,CCN(CC)CCN(Cc1ccc(-c2ccc(Cl)cc2)cc1)C(=O)Cn1cc(CN(C)C)c(=O)nc1SCc1ccc(F)cc1 [TCMDC-140406],107.7%
8,Clc1ccc(CNc2ccnc(NCc3cccnc3N3CCCC3)n2)c(Cl)c1 [TCMDC-135112],11.98%
9,CCCC(C)C(=O)N1CCOC(COCc2cccc(C(F)(F)F)c2)(c2ccc(Cl)cc2)C1 (stereo not drawn) [TCMDC-141953],24.89%
10,COc1ccc(C2CCN(CCCCNC(=O)c3ccc(NC(=O)c4ccc(Cl)cc4)cc3)CC2)c(C)c1 [TCMDC-138359],-1.308%
11,FC(F)(F)c1cccc(CCNc2nccc(NCc3ccc(Cl)cc3Cl)n2)c1 [TCMDC-135111],42.21%
12,COc1ccc2ccc(F)c(CC(=O)N3CCOC(CNCc4cccc(-c5ccc(F)cc5)n4)C3)c2n1 (stereo not drawn) [TCMDC-135026],-25.99%
13,COc1ccccc1CCNc1nc(C)cc(N[C@@H](Cc2ccccc2)C(=O)NCc2cccs2)n1 [TCMDC-134802],51.92%
14,COc1cccc(CN2CCCN(Cc3cccc(NC(=O)c4ccc(Cl)c(Cl)c4)c3)CC2)c1 [TCMDC-141830],58.26%
15,O=C(NC1CCCCC1)c1csc(C2CCCN(C(=O)c3ccc(O)c(-c4cccc(C(F)(F)F)c4)c3)C2)n1 (stereo not drawn) [TCMDC-140156],5.189%
16,c1ccc2sc(-c3csc(Nc4ccncc4)n3)nc2c1 [TCMDC-135159],-15.83%
17,Cc1ccc(C2(CN3CCC(NC(=O)c4[nH]ncc4Cl)CC3)CCCCC2)cc1 [TCMDC-124838],29.65%
18,c1ccc2c(NCCCCCCCCCNc3ccnc4ccccc34)ccnc2c1 [TCMDC-137750],102.2%
19,COc1cccc(CNC[C@@H](O)[C@H](Cc2ccccc2)NC(=O)c2cc(C(C)C)cc(N3CCCC3=O)c2)c1 [TCMDC-134130],14.96%
20,CCCCCCNCCOc1ccc(-c2nc(-c3ccccc3)c(-c3ccccc3)[nH]2)cc1 [TCMDC-137684],76.06%
21,Cc1cc(NC(=O)Nc2ccc3nccc(N4CCN(C)CC4)c3c2)ccc1Br [TCMDC-139361],36.21%
22,CN1CCN(CCCN(Cc2ccc(-c3cccc(CNC4CCCC4)c3)cc2)C(=O)/C=C/c2ccccc2)CC1 [TCMDC-140547],114.1%
23,O=C(Nc1cccc(C(F)(F)F)c1)c1cccc(S(=O)(=O)NCC2CCN(CC3CCCCC3)CC2)c1 [TCMDC-133684],-26.22%
24,O=C(Nc1ccc2c(c1)CCN2C1CCN(Cc2ccc(F)cc2Cl)C1)c1ccco1 (stereo not drawn) [TCMDC-135068],-23.63%
